According to PubChem BioAssay (Tox21):
Where “and” joins values, the source holds several entries; their conditions need not be identical. Equal entries are not always repeated. Calls of active or inactive are those of the source. A call without a number means that no potency is given here. Calls come from the whole dose curve.

Assay: G protein-coupled receptor (GPCR) small molecule agonists, calcium flux assay: HEK293 wild type cell line counter screen (AID 1920065)
How it was run: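 Fluorescence intensity signals activation. After overnight (18 h) culture and a 1 h calcium dye load at 37 C, compounds are added by pin tool and the plate read at 480/540 nm for 3 min in 1 s steps.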
Potency is the fitted concentration of half-maximal effect.

Row | Compound | Potency | activation
1 | Cc1c(C)c2c(c(C)c1O)CCC(C)(COc1ccc(CC3SC(=O)NC3=O)cc1)O2 (configuration not stated) | inactive | –
2 | COC(=O)C1=C(C)NC(C)=C(C(=O)OCCN(C)Cc2ccccc2)C1c1cccc([N+](=O)[O-])c1 (configuration not stated) | inactive | –
3 | Nc1c(S(=O)(=O)O)cc(Br)c2c1C(=O)c1ccccc1C2=O | inactive | –
4 | C#C[C@]1(O)CC[C@H]2[C@@H]3CCC4=CC(=O)CC[C@@H]4[C@H]3CC[C@@]21C | inactive | –
5 | COc1ccc(OC)c(C(O)CNC(=O)CN)c1 (configuration not stated) | inactive | –
6 | O=C1OC2(c3ccc(O)cc3Oc3cc(O)ccc32)c2ccccc21 | 1.74 µM (active) and 3.38 µM (active) | –
7 | O=Cc1ccccc1C=O | inactive | –
8 | COS(C)(=O)=O | inactive | –
9 | CC(C)OC(=O)C(C)(C)Oc1ccc(C(=O)c2ccc(Cl)cc2)cc1 | inactive | –
10 | Cn1sccc1=O | inactive | –
11 | O=c1[nH]cnc2[nH]ncc12 | inactive | –
12 | CCC/C=C/C=O | inactive | –
13 | C=CC(=O)OCC(CO)(COC(=O)C=C)COC(=O)C=C | inactive | –
14 | O=S(=O)(Oc1ccc(Cl)cc1Cl)c1ccccc1 | inactive | –
15 | C[N+](C)(C)CCO | inactive | –
16 | COC(=O)Nc1nc2ccc(S(=O)c3ccccc3)cc2[nH]1 (configuration not stated) | inactive | –
17 | CN(C)/N=N/c1nc[nH]c1C(N)=O | inactive | –
18 | O=S(=O)(O)c1ccc(N=Nc2c(O)ccc3cc(S(=O)(=O)O)ccc23)cc1 | inactive | –
19 | C=C[C@H]1CN2CC[C@H]1C[C@@H]2[C@@H](O)c1ccnc2ccc(OC)cc12 | inactive | –
20 | O=C(O)c1ccccc1C(c1ccc(O)cc1)c1ccc(O)cc1 | inactive | –
21 | Cc1cccc(Nc2ccccc2C(=O)O)c1C | inactive | –

Row | Compound | Potency | activation
22 | COc1cc(OC)nc(O[C@H](C(=O)O)C(OC)(c2ccccc2)c2ccccc2)n1 | inactive | –
23 | CCOCCOCC | inactive | –
24 | O=Cc1ccc(C(=O)O)cc1 | inactive | –
25 | CC1=CCC(=O)O1 | inactive | –
26 | NC(=O)N[C@@H](CCC(=O)O)C(=O)O | inactive | –
27 | O=C1Nc2ccccc2C1=O | inactive | –
28 | CCCCCCOC(=O)CC | inactive | –
29 | C=C(C)[C@@H]1CCC2=CC(=O)C[C@@H](C)[C@]2(C)C1 | inactive | –
30 | CNC(=O)Nc1ccc(Cl)c(Cl)c1 | inactive | –
31 | O=C[C@H](O)[C@@H](O)[C@H](O)[C@H](O)CO | inactive | –
32 | CCN1CCC[C@H]1CNC(=O)c1c(O)c(Cl)cc(Cl)c1OC | inactive | –
33 | CC/C=C/CCO | inactive | –
34 | CCOC(=O)c1ccc(C)cc1 | inactive | –
35 | O=C(O)[C@@H]1[C@H]2C[C@H]3c4[nH]c5ccccc5c4CCN3C[C@@H]2CC[C@@H]1O | inactive | –
36 | CCOc1c(N2CCOCC2)cnn(C)c1=O | inactive | –
37 | Nc1ccc([N+](=O)[O-])c(C(F)(F)F)c1 | inactive | –
38 | N[C@H]1C(O)O[C@H](CO)[C@@H](O)[C@@H]1O (some centres not stated) | inactive | –
39 | Cc1cccc(S(=O)(=O)O)c1C | inactive | –
40 | OCCc1ccccn1 | inactive | –
41 | CCCCCCCCCCCCCCCC(=O)OC | – | 0.455% [at 11.8 µM] (inactive)
42 | CCCCN(CCO)CCO | inactive | –

Row | Compound | Potency | activation
43 | Cc1cccc(N(C)C(=S)Oc2ccc3ccccc3c2)c1 | inactive | –
44 | CN1C(=O)CC(C)(c2ccccc2)C1=O (configuration not stated) | inactive | –
45 | C=CC(C)(O)CC/C=C(/C)CCC=C(C)C (configuration not stated) | inactive | –
46 | Cc1cc(N)n(-c2ccccc2)n1 | inactive | –
47 | COc1cccc(Br)c1 | inactive | –
48 | CCCCCCCCCCCCCCCCCC(=O)OCC(CC)CCCC (configuration not stated) | inactive | –
49 | C[N+]1([O-])CCOCC1 | inactive | –
50 | NCCCN1CCN(CCCN)CC1 | inactive | –
51 | CC(C)(CCl)c1ccccc1 | inactive | –
52 | COc1cc(/C=C/C(N)=O)cc(OC)c1OC | inactive | –
53 | OC/C=C/CO | inactive | –
54 | COC(=O)c1ccc(C)cc1C1=NC(C)(C(C)C)C(=O)N1 (configuration not stated) | inactive | –
55 | c1coc(CNc2ncnc3nc[nH]c23)c1 | inactive | –
56 | CCOC(=O)C(C)C(C)=O (configuration not stated) | inactive | –
57 | NC[C@H]1O[C@H](O[C@H]2[C@H](O)[C@@H](O[C@H]3O[C@H](CO)[C@@H](O)[C@H](N)[C@H]3O)[C@H](N)C[C@@H]2N)[C@H](N)[C@@H](O)[C@@H]1O | – | -0.87% [at 11.8 µM] (inactive)
58 | O=CC1CC=CCC1 (configuration not stated) | inactive | –
59 | CC(O)C(CO)C(C)O (configuration not stated) | inactive | –
60 | c1ccc2cnccc2c1 | inactive | –
61 | CC(=O)OCCc1ccccc1 | inactive | –
62 | CC(=O)CCC(C)C | inactive | –
